What all share (experiment): DAPPL (digital affinity profiling via proximity ligation, sequencing); 10 mM Tris-HCl pH 7.5, 50 mM NaCl, 1 mM DTT, 4% glycerol, room temperature, 30 min; GST-TFs on glutathione beads, 16-mer random dsDNA library, 0.1% formaldehyde crosslink after washing; high values mean tight binding
What all share (settings): protein: recombinant; tags: N-terminal GST; dsDNA, one strand shown

Assay [1] addresses T1, ELK1 (Homo sapiens, UniProt P19419 1-428).
T1 sequence: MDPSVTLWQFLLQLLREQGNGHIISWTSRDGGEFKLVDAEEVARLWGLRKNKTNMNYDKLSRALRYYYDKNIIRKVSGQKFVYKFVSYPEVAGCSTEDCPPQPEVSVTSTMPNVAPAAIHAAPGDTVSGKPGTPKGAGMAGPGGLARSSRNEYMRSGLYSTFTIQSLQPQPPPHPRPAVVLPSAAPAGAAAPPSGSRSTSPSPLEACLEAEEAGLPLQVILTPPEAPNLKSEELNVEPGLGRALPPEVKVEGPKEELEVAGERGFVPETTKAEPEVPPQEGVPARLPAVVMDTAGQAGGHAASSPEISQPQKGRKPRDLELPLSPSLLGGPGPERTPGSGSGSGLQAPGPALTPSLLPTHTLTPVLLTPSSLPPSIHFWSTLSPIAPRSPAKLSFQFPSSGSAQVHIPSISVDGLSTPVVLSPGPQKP
A digest of the protocol: (§1)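 GST fusions of human transcription factors were expressed in yeast and captured with glutathione beads. Once given DNA barcodes and pooled alongside a tag-only sample, they were incubated for 30 min at room temperature with 200 nmole of a random double-stranded 16-mer DNA library in Tris/NaCl/DTT/glycerol buffer, then washed, crosslinked (0.1% formaldehyde), proximity-ligated, PCR-amplified and sequenced on an Illumina NextSeq500. The binding signal of each hexamer is its read frequency for a factor divided by its frequency for the tag-only sample.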

The target of assay [2] is T2, GABPA (Homo sapiens, UniProt Q06546 1-454).
T2 sequence: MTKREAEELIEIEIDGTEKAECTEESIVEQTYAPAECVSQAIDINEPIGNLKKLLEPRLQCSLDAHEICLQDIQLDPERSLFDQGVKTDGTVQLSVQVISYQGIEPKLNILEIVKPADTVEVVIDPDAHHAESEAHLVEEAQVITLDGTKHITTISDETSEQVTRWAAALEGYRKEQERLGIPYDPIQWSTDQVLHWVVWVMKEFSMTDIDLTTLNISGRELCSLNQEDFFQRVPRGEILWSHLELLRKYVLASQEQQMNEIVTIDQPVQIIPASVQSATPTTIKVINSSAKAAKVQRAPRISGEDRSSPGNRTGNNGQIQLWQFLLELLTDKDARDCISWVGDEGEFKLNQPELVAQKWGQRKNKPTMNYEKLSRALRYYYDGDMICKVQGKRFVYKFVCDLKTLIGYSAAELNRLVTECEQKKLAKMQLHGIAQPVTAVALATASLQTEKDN
In short, it runs like this:
as §1

Assay [3] has as its target T3, ERG (Homo sapiens, UniProt P11308 1-479).
T3 sequence: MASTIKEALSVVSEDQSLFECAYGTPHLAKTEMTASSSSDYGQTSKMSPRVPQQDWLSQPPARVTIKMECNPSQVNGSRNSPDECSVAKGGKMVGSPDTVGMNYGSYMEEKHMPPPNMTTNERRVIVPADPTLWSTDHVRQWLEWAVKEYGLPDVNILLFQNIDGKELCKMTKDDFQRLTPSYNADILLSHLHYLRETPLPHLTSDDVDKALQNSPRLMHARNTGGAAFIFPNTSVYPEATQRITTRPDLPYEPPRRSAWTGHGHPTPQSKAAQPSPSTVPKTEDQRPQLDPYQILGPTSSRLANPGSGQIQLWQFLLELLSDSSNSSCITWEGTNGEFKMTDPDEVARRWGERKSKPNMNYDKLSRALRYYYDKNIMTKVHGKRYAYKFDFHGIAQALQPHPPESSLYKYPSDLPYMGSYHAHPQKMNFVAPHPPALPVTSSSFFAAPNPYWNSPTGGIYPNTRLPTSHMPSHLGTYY
A digest of the protocol:
as §1

Assay [4] deals with ELF1 (Homo sapiens, UniProt P32519 1-619). In short, it runs like this: as §1
Sequence of ELF1 (P32519 whole entry): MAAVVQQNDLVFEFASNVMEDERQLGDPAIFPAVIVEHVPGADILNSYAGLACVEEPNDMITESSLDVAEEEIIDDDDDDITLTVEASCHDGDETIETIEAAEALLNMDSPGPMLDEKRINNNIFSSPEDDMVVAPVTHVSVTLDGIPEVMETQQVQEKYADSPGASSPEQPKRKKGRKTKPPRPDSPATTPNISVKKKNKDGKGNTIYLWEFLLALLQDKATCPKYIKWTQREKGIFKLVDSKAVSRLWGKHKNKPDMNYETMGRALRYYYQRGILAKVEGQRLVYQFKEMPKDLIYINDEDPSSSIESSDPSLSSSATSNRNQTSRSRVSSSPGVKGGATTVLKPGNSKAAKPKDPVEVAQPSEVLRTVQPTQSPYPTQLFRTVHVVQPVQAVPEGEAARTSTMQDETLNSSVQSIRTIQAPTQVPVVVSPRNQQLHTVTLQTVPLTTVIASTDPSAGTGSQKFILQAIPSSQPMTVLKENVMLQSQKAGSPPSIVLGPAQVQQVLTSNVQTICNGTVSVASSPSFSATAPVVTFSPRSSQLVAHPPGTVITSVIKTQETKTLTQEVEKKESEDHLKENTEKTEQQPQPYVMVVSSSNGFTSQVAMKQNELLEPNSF
Assay [5] deals with T4, EHF (Homo sapiens, UniProt Q9NZC4 1-300).
T4 sequence: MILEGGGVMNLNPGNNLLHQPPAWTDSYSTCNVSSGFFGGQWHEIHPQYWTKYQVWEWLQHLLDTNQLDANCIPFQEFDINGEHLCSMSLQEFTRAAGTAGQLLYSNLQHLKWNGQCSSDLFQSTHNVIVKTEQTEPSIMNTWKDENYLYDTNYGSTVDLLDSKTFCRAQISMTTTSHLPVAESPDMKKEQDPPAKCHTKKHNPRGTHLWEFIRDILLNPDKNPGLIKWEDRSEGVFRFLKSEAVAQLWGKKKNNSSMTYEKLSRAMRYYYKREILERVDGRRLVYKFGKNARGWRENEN
In short, it runs like this: as §1

The target of assay [6] is SPIB (Homo sapiens, UniProt Q01892 1-262). A digest of the protocol:
as §1

In assay [7] the target is T5, FEV (Homo sapiens, UniProt Q99581 1-238).
T5 sequence: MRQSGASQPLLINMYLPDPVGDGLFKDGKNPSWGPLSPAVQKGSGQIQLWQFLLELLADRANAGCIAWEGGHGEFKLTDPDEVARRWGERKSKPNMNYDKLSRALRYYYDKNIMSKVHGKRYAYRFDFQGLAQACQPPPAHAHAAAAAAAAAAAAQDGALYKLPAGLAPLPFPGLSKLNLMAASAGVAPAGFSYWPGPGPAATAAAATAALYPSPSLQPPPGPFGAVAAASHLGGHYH
A digest of the protocol:
as §1

For assay [8], the target named is ETV5 (Homo sapiens, UniProt P41161 1-510). A digest of the protocol: as §1
Sequence of ETV5 (P41161 whole entry): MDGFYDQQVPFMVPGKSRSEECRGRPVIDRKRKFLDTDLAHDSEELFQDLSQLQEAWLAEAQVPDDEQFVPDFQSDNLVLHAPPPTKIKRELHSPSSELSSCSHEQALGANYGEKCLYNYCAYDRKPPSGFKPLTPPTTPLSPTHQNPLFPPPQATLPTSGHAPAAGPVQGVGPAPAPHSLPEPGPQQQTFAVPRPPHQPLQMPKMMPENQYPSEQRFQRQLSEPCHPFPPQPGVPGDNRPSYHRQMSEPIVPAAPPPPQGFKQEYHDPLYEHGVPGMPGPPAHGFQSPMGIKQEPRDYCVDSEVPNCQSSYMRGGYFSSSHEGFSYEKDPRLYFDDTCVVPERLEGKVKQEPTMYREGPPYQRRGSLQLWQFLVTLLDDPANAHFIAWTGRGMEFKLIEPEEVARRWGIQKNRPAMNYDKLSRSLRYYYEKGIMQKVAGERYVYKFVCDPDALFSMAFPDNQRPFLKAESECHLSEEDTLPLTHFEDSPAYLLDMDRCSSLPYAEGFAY
The target of assay [9] is ELF4 (Homo sapiens, UniProt Q99607 1-663). In short, it runs like this: as §1
Sequence of ELF4 (Q99607 whole entry): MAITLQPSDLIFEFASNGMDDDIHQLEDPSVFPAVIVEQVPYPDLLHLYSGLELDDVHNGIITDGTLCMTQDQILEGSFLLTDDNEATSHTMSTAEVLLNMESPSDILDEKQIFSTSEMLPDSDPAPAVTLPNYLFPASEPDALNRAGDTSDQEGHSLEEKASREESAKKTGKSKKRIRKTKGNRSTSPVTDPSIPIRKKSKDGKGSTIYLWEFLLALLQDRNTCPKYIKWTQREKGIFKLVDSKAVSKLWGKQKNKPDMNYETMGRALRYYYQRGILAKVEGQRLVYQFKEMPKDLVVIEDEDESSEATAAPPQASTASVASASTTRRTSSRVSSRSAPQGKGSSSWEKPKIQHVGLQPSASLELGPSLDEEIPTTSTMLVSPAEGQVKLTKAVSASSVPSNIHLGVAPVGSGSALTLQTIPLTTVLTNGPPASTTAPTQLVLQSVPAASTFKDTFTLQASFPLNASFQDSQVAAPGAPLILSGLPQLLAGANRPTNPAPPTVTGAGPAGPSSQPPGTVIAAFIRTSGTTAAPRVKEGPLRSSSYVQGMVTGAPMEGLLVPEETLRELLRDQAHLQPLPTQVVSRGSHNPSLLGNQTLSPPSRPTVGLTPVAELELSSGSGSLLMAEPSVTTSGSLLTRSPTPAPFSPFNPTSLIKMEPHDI
In assay [10] the target is T6, ELK4 (Homo sapiens, UniProt P28324-2 1-405).
T6 sequence: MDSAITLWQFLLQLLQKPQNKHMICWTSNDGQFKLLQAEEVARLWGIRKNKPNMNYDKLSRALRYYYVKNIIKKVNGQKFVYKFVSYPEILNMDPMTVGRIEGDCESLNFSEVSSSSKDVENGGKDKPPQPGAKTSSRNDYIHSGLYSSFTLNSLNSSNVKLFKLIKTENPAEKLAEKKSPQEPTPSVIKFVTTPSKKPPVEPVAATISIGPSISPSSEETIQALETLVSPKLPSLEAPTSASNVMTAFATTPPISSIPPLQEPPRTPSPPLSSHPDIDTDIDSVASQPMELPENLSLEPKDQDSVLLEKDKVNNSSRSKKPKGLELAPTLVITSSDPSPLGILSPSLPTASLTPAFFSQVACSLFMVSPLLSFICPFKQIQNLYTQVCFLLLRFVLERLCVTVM
A digest of the protocol:
as §1

In PMC7862700, “An all-to-all approach to the identification of sequence-specific readers for epigenetic DNA modifications on cytosine” one finds binding signal data, which are given here for one sequence.

Sequence of SPIB (Q01892 whole entry): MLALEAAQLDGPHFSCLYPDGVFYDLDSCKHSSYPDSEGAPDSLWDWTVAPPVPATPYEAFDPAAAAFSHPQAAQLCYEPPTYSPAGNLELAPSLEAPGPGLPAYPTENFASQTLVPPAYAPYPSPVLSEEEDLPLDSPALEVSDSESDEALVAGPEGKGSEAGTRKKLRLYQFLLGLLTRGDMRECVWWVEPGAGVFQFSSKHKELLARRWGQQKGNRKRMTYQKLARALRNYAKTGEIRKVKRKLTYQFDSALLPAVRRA

For the sequence CATGAC, the binding signal in [1] was 1.18 fold enrichment (6-mer frequency, TF over GST control); in assay [2], 1.34 fold enrichment (6-mer frequency, TF over GST control); in assay [3], 1.14 fold enrichment (6-mer frequency, TF over GST control); in assay [4], 1.18 fold enrichment (6-mer frequency, TF over GST control); in assay [5] it was 1.25 fold enrichment (6-mer frequency, TF over GST control); in assay [6], 1.16 fold enrichment (6-mer frequency, TF over GST control). Further, the binding signal in [7] was 1.17 fold enrichment (6-mer frequency, TF over GST control); in assay [8], 1.24 fold enrichment (6-mer frequency, TF over GST control); in assay [9], 1.28 fold enrichment (6-mer frequency, TF over GST control); in assay [10], 1.09 fold enrichment (6-mer frequency, TF over GST control).
